Where “and” joins values, the source holds several entries; their conditions need not be identical. Equal entries are not always repeated. This is part of a sample that, as a whole, favours compounds with a hit. Of some 79,000 tested, about 15% had one in any assay. No stated cut-off is given here; in the data, active means growth inhibition above about 70%; inactive means the rest.
Legend:
[1] = NCI Yeast Anticancer Drug Screen. Data for the rad50 strain (AID 155);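 further: 0% = growth of vehicle-only cultures of the same strain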; settings: S. cerevisiae rad50 strain growth inhibition, active compounds read high; at 50.0 µM unless noted
Method in brief: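 Yeast carrying a defined DNA repair defect were exposed to test compounds, and growth was compared with vehicle-treated controls to give percent inhibition.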

[2] = NCI Yeast Anticancer Drug Screen. Data for the mec2-1 strain (AID 157); settings: S. cerevisiae mec2-1 strain, active compounds read high; at 50.0 µM unless noted
Method in brief: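 Vehicle-treated cultures served as reference for growth inhibition of compound-exposed mec2-1 yeast.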

[3] = NCI Yeast Anticancer Drug Screen. Data for the sgs1 mgt1 strain (AID 161);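 further: 0% = growth of cultures given vehicle only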; settings: S. cerevisiae sgs1 mgt1 strain, active compounds read high; at 50.0 µM unless noted
Method in brief: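 Read-out: growth inhibition vs vehicle controls. Cells: mutant yeast strain deficient in DNA damage repair.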

[4] = NCI Yeast Anticancer Drug Screen. Data for the cln2 rad14 strain (AID 165);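 further: 0% = growth equal to vehicle treated cultures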; settings: S. cerevisiae cln2 rad14 strain, active compounds read high; at 50.0 µM unless noted
Method in brief: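 Each compound was tested on cln2 rad14 yeast. Inhibition of growth was calculated against vehicle-exposed controls.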

[5] = NCI Yeast Anticancer Drug Screen. Data for the bub3 strain (AID 167); settings: S. cerevisiae bub3 mutant strain, active compounds read high; at 50.0 µM unless noted
Method in brief: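 Compounds were applied to a genetically altered yeast strain carrying a cell-cycle control defect. Growth inhibition was scored against vehicle-treated controls.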

[6] = NCI Yeast Anticancer Drug Screen. Data for the mlh1 rad18 strain (AID 175); settings: S. cerevisiae mlh1 rad18 strain growth inhibition, active compounds read high; at 50.0 µM unless noted
Method in brief: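 Vehicle-treated cultures served as the reference for growth inhibition in a yeast strain carrying DNA damage repair alterations exposed to each compound.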

Measured: growth inhibition

O=C(O)CCCCCCC(=O)O
inactive: [1] 2.1% | [2] -4.85% | [3] 2.85% | [4] 2.95% | [5] 0.9% | [6] -2.3%

Cc1ccc(OCCC(=O)O)cc1
inactive: [1] 6.9% | [2] -6.15% | [3] -11.2% | [4] -63.5% | [5] -26.6% | [6] -1.65%

CC1CCCN1c1ccnc2cc(Cl)ccc12 (configuration not stated)
inactive: [1] 11.9% | [2] -3.3% | [3] 7.15% | [4] -2.2% | [5] 8.25% | [6] 20.3%

Cc1c(C)c(C)c(CCc2c(C)c(C)c(C)c(C)c2C)c(C)c1C
inactive: [1] -16.8% | [2] -1.25% | [3] -0.9% | [4] -16.5% | [5] -4.15% | [6] -12.3%

O=S(=O)(O)C(I)S(=O)(=O)O
inactive: [1] -19.1% | [2] -2.65% | [3] -19.4% | [4] -18.2% | [5] -10.8% | [6] -20%

C=CCc1cc2c(C)cc(=O)oc2c(C)c1OC(C)=O
inactive: [1] -4.1% | [2] -23.8% | [3] -1.1% | [4] 13.1% | [5] -25.9% | [6] -2.45%

O=C1/C(=C/c2cccc([N+](=O)[O-])c2)Cc2ccccc21
inactive: [1] 12.7% | [2] -5.9% | [3] 5.65% | [4] 14.1% | [5] 17.6% | [6] 5.05%

c1cc2c(cc1C1=NNC(c3ccc4c(c3)OCO4)=NN1)OCO2
inactive: [1] -13.3% | [2] 10.2% | [3] -7.45% | [4] 1.4% | [5] -4.95% | [6] -3.05%

O=C1NC(=O)C2C3OC(C(Cl)C3Cl)C12 (configuration not stated)
inactive: [1] 0.8% and 18.2% | [2] -19.5% and 11.5% | [3] -7.85% and 12.5% | [4] 20.4% and 42.7% | [5] -4.95% and 7.95% | [6] -7.85% and -1.25%

O=C1OC(=O)C2C(Cl)C(Cl)C12 (configuration not stated)
inactive: [1] -5.1% | [2] -7.2% | [3] 2.7% | [4] -37.6% | [5] -15.8% | [6] 3.4%

CN(Cc1ccc(Cl)cc1)N=Nc1ccc(C(=O)O)cc1
inactive: [1] -5.5% | [2] 4.4% | [3] 24.7% | [4] 25.8% | [5] 16.6% | [6] 24.6%

CC(C)(CO)NCC(C)(C)[N+](=O)[O-]
inactive: [1] 8.5% | [2] 2.25% | [3] 14.6% | [4] -9.2% | [5] 6.95% | [6] 6.7%

O=C(NCN1CCOCC1)NC(=O)NCN1CCOCC1
inactive: [1] -10.6% | [2] 7.4% | [3] -7.6% | [4] -3.9% | [5] 12.2% | [6] -3.95%

CC(C)(C)OC(=O)NCCCCC(N)C(N)=O (configuration not stated)
inactive: [1] -19.6% | [2] -32.2% | [3] -31.9% | [4] 15.8% | [5] 5.15% | [6] -1.95%

CC(=O)NC1(NC(C)=O)C2CC(C1Cc1ccccc1)C(C)(C)C2C (configuration not stated)
inactive: [1] 4.75% | [2] -14.7% | [3] -18.6% | [4] -11.6% | [5] -43.5% | [6] -38.5%

CCOC(=O)C1=CN=C2C(=O)N(c3ccccc3)N(C)C2(C)C1=N (configuration not stated)
inactive: [1] -4.8% | [2] 0.95% | [3] -19.4% | [4] 10.8% | [5] -11.2% | [6] 12.9%

CCOC(=O)c1sc2c(c1OC(=O)c1ccc(OC)cc1)c(=O)n(-c1ccccc1)c(=S)n2-c1ccccc1
inactive: [1] 39.5% | [2] 9.65% | [3] 23.4% | [4] 17.5% | [5] 31% | [6] 38.4%

Nn1c(CCCl)nc2c(Br)cc(Br)cc2c1=O
inactive: [1] 13.8% | [2] 2.9% | [3] -2.45% | [4] 3.25% | [5] 12.6% | [6] 8.5%

CC(C)OC(=O)CCC(N)C(=O)O (configuration not stated)
inactive: [1] 2.95% | [2] 0.6% | [3] 1.85% | [4] -4.8% | [5] 2.55% | [6] 0.1%

O=C(Nc1ccc(Cl)cc1)NC1OC(=O)C(Cl)=C1Cl (configuration not stated)
inactive: [1] 23.4% | [2] 9.3% | [3] 8.55% | [4] -17.9% | [5] 3.5% | [6] 23.1%

COc1ccccc1-n1c(=O)c(N=Nc2ccc(C)cc2)c(O)n(-c2ccccc2C)c1=S
inactive: [1] -34.8% | [2] -10.5% | [3] -17.9% | [4] -44.1% | [5] 0% | [6] -37.5%

CCCCCCCCCCCCCCCCCc1c(Cl)c(Cl)c(Cl)c(Cl)c1Cl
inactive: [1] 47% | [2] -4% | [3] 26.4% | [4] -45.1% | [5] -2.75% | [6] -6.6%
